# Screening data from PubChem.
# HT1080 IDH1KD tx = qHTS for induction of synthetic lethality in tumor cells producing 2HG: qHTS for the HT-1080-IDH1KD cell line. HT-1080 IDH1 knockdown viability, ATP luminescence, 48 h. Potency, µM (titrated, usually from 46.1 µM), inactives show at the highest dose activity, negative = toxicity, most hits filed as cytotoxic. 360,000 tested, 2% active. AID 686971, 2013;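 also: potency is read from the fitted curve at half-maximal effect; 0% = DMSO wells and -100% = cell-free medium wells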
#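 Viability of IDH1-knockdown HT-1080 fibrosarcoma cells was assessed by CellTiter-Glo after 48 h at 37 °C with titrated compound; concentration-effect curves were classified by fit quality and response size.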
# uPA surface inh = qHTS for Inhibitors of Cell Surface uPA Generation. 330,000 tested, 0.31% active. AID 540303, 2011. cell surface uPA generation assay, qHTS. Potency, µM (titrated, usually from 38.3 µM), for the others: at the top dose activity change, negative = inhibition, most hits filed as inhibitors; active = well fitted inhibition curve with a large enough effect; inconclusive = small, poorly fitted or top-dose-only effect; inactive = no such curve, though single readings can be large or run the other way; tested in mouse RAW 264.7 cells; also: potency is read from the fitted curve at half-maximal effect; nearly all actives have a fitted effect of over 55% in size
# IL1B secr inh = qHTS for Inhibitors of Inflammasome Signaling: IL-1-beta AlphaLISA Primary Screen. THP-1 LPS/ATP IL-1B secretion, AlphaLISA, 16 h; hits give low values. activity change, % at 57.5 µM. 360,000 tested, 4.7% active. AID 743279, 2014; in the data active = activity change below about -50%; inconclusive = mostly about -30% to -49%
#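 THP-1 cells pretreated 1 hr with compounds (up to 57.5 uM final), then stimulated with LPS (250 ng/mL final) plus ATP (1.25 mM final); secreted IL-1B measured by AlphaLISA after 16 hr, decreased signal indicating inhibition.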
# DT40 TDP1 CPT = qHTS for Inhibitors of human tyrosyl-DNA phosphodiesterase 1 (TDP1): qHTS in cells in presence of CPT | Potency, µM (highest dose often 46.2 µM), inactives show top-dose activity change, negative = growth inhibition, usual class: inhibitors | chicken DT40 Tdp1-/-;hTDP1 cells + 20 nM CPT, ATP luminescence, 48 h | 420,000 tested, 12% active; also: potency is read from the fitted curve at half-maximal effect; nearly all actives have a fitted effect of over 55% in size
#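 Chicken DT40 Tdp1-/- cells stably complemented with human TDP1 were seeded at 400 cells/well in medium containing 20 nM camptothecin, exposed to pin-transferred compounds, and grown at 37 °C for at least 48 hr. Viability was read as ATP luminescence.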
# HT1080NT lethal = qHTS for induction of synthetic lethality in tumor cells producing 2HG: qHTS for the HT-1080-NT fibrosarcoma cell line. Potency, µM (doses to about 46.1 µM), without a hit: at the top dose activity, negative = less viability, most hits filed as cytotoxic. HT-1080-NT fibrosarcoma viability, CellTiter-Glo ATP luminescence, 48 h. 360,000 tested, 1.6% active. AID 686970, 2013;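 also: NT is the 2HG producing partner of a matched IDH1 knockdown line; potency is read from the fitted curve at half-maximal effect; 0% = DMSO-treated cells and -100% = media-only wells without cells; nearly all actives have a fitted effect of over 55% in size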
#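 Fibrosarcoma NT cells, 750 per well in 5% FBS RPMI, were exposed to compound for 48 hours. Viability: CellTiter-Glo luminescence.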
# TDP1 cell noCPT = qHTS for Inhibitors of human tyrosyl-DNA phosphodiesterase 1 (TDP1): qHTS in cells in absence of CPT; DT40 Tdp1-/- hTDP1 cells, no CPT, ATP luminescence, 48 h; Potency, µM (highest dose often 46.2 µM), for the others: top-dose activity change, negative = growth inhibition, actives largely listed as inhibitors; 420,000 tested, 15% active; AID 686978, 2013; also: potency is read from the fitted curve at half-maximal effect; nearly all actives have a fitted effect of over 55% in size
#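 Stably hTDP1-transfected Tdp1-null chicken DT40 cells were treated with library compounds minus camptothecin and grown for at least 48 hr at 37 °C, after which cellular ATP was quantified by luminescence.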
# Starred values were filed as active, the others as inactive; i = inactive; ? = inconclusive; / = not tested or not shown; [ ] = remark or other dose. Sampled rows, rich in hits. Any-hit rate of the full collection: about 19%. Unless noted, calls follow the shape of the dose curve; as a rule, active = well fitted curve in the direction sought with a large enough effect; inconclusive = small, poorly fitted or top-dose-only effect, or another doubt; inactive = no such curve, though single readings can be large; an effect the other way counts as inactive or inconclusive. Unless noted, % is scaled to controls: 0 for no effect and ±100 for the full control effect.
SMILES,HT1080 IDH1KD tx,uPA surface inh,IL1B secr inh,DT40 TDP1 CPT,HT1080NT lethal,TDP1 cell noCPT
Cc1ccc(NC(=O)CCC(=O)N/N=C/c2ccccc2O)cc1,?,?,112,10µM*,?,15µM*
COc1ccc(-c2cc(=O)oc3cc(OC(C)C(=O)NCc4ccccn4)ccc23)cc1 (configuration not stated),-6%,4%,-12,21µM*,-1%,?
OC(c1cccc(Cl)c1)c1nc(-c2ccccc2)cs1 (configuration not stated),-21%,/,?,?,?,-19%
O=C(Nc1ccccc1)Nc1cccc2ccccc12,10%,3%,2,16µM*,-14%,?
NC(Cc1ccc(Cl)cc1)c1csc(Nc2ccc(C(=O)c3ccccc3)cc2)n1 (configuration not stated),?,/,0,21µM*,?,21µM*
CC(C)(C)OC(=O)N1CCC(c2c(C(=O)Nc3ccc4c(c3)OCCO4)cnn2-c2ccc(F)cc2F)CC1,/,/,/,21µM*,/,-108%
CC(C)[C@@H]1O[C@H](CCc2ccccc2)CC2=C1C(=O)OC(C)(C)O2,-22%,/,33,15µM*,-12%,15µM*
O=S(=O)(/N=C(\c1ccc(F)cc1)N1CCOCC1)c1ccccc1,7%,/,25,1%,1%,-5%
O=C(c1ccc(CN2CCc3ccccc3C2)cc1)N1CCN(c2ccccc2)CC1,2%,-1%,18,13µM*,4%,?
CCOC(=O)C1=C[C@@H](C(C)(C)C)N(S(=O)(=O)c2ccc(C)cc2)[C@H]1c1ccc(Cl)c(Cl)c1,15µM*,/,25,16µM*,15µM*,23µM*
O=[N+]([O-])c1cc2ccccc2c(O)c1O,-1%,/,11,23µM*,-4%,?
Clc1cnc(N/N=C/c2cccs2)c(Cl)c1,-24%,-8%,-9,-15%,-12%,?
Cc1cc(-c2cccs2)c2c(N)c(C(=O)c3ccc4c(c3)OCO4)sc2n1,8%,1%,-21,-23%,6%,?
O=S(=O)(NCCc1ccccc1)c1cccs1,1%,2%,-3,-11%,0%,-18%
C[C@@]12CC[C@@H](C3=C(CCC3)C1)N2c1ccccc1,19%,/,0,-27%,9%,?
COc1cc(NC(=S)NCCc2c[nH]c3ccccc23)c(OC)cc1Cl,?,-1%,-66*,?,?,?
CCOC(=O)C1(Cc2ccc(Cl)cc2)CCN(C(=O)CCc2cnccn2)CC1,11%,-1%,20,-13%,5%,-29%
COc1cccc(C(=O)Nc2cc(NC(=O)c3ccco3)ccc2OC)c1,15%,4%,-10,18µM*,13%,?
O=C(COC(=O)c1nc(Cl)ccc1Cl)NCc1ccc(Cl)cc1,0%,-2%,6,2%,2%,?
CN1C(=O)C(=O)/C(=C(/O)c2ccccc2)C1c1ccc([N+](=O)[O-])cc1 (configuration not stated),14%,1%,0,-11%,8%,14%
C/C(=N\NC(=O)COc1cccc(Br)c1)c1ccc2c(c1)OCCO2,-6%,4%,-30,-1%,-1%[9.24 µM],-3%
O=C(c1ccc(Cn2c(=O)[nH]c3ccccc3c2=O)cc1)N1CCN(c2ccccn2)CC1,-2%,9%,?,?,-4%,23µM*
CCn1c(CNc2nc3ccccc3n2C(C)C)nc2ccccc21,-4%,9%,-28,15µM*,-12%,10µM*
CCOC(=O)c1sc2nc3c(SCCC(=O)O)cc(C(=O)c4cc(OC)ccc4O)cn3c(=O)c2c1C,8%,-15%,10,3.7µM*,-2%,5.2µM*
CCOc1ccccc1N(CC(=O)N1CCC(C)CC1)S(=O)(=O)c1ccc(C)cc1,-17%,11%,-3,9.2µM*,-6%,15µM*
SMILES,HT1080 IDH1KD tx,uPA surface inh,IL1B secr inh,DT40 TDP1 CPT,HT1080NT lethal,TDP1 cell noCPT
CC(C)CCNC(=O)C1(C)CCN1Cc1ccc2ccccc2c1 (configuration not stated),?,/,-2,?,?,23µM*
COc1cc(/C=C(/C#N)c2nc3ccccc3[nH]2)ccc1OCC(=O)Nc1ccccc1C(C)C,8%,?,19,4.6µM*,16%,5.8µM*
CC(OC(=O)c1ccccc1NCCO)C(=O)NC1CCCCC1C (configuration not stated),1%,6%,0,-20%,2%,-24%
COc1ccc(CN2C(=O)c3ccccc3C2C(=O)NC2CCCCCC2)c(OC)c1 (configuration not stated),-17%,-11%,-54*,-9%,-12%,?
COc1ccc(NC(=O)Cn2cnc3sc(C)c(S(=O)(=O)N4CCN(c5ccccc5OC)CC4)c3c2=O)cc1OC,/,/,/,5%,/,0%
CCOC(=O)c1c(S(=O)(=O)NCC(=O)Nc2ccc(C)c(N(C)C)c2)c(C)n(C)c1C,/,/,/,6%,/,-10%
CCOc1ccccc1NC(=O)c1cc2c(=O)n(Cc3cccnc3)ccc2nc1C,/,/,/,-27%,/,-22%
O=C(N/N=C/c1cccc([N+](=O)[O-])c1)c1cc2ccccc2o1,?,1%,2,?,14%,23µM*
C=CCN1C(=O)C2(NC(=O)c3ccccc3N2)c2ccccc21 (configuration not stated),?,-10%,53,18µM*,?,?
c1cn(-c2cc(-c3ccc4c(c3)OCO4)ncn2)cn1,/,/,/,?,/,-9%
CO[C@H]1CC[C@@]2(C)[C@@H](CC[C@@H]3[C@@H]2CC[C@@]2(C)[C@H]3C[C@H](C(=O)N[C@@H](CCCN=C(N)N)C(=O)NCC(=O)N[C@@H](CC(=O)O)C(N)=O)O[C@]23CCCO3)C1,-3%,-4%,-4,-13%,-1%,-6%
Cc1ccc(Nc2ccc(S(=O)(=O)N3CCOCC3)cc2[N+](=O)[O-])cc1C,-1%,-5%,-24,?,-4%,?
CC(=O)c1cccc(-c2cnc3c(NC=O)cc(-c4ccc(F)cc4)cn23)c1,?,/,108,16µM*,-29%,?
